From PubChem BioAssay (EPA / NIEHS)
Records with an inconclusive call do not appear. Activity calls are given as the source filed them. How the source made its calls, unless noted: active means hit-call score of the fitted dose curve at least 0.9, where 1 is the maximum; inconclusive means response in the unintended direction; inactive means score below 0.9.

Experiments:
[1] = ATG_TCF_b_cat_CIS: Attagene CIS-FACTORIAL HepG2 Assay for human T-Cell-Factor with beta-catenin (TCF/b-cat) (AID 2282965; active means hit-call score of the fitted dose curve at least 0.9, where 1 is the maximum; inactive means score below 0.9); details: HepG2 TCF/beta-catenin cis-reporter transcription, actives raise or lower the signal
How it was run: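 In this cis-format system, transfected HepG2 cells report endogenous transcription factor activity. Readout after 24 h exposure is reporter transcript abundance from RT-PCR and capillary electrophoresis, analysed for gain or loss of signal versus DMSO.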

[2] = ATG_TAL_CIS: Attagene CIS-FACTORIAL HepG2 Assay for human TAL Basal Promoter (AID 2282966; active means hit-call score of the fitted dose curve at least 0.9, where 1 is the maximum; inactive means score below 0.9;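 further: background control endpoint measuring basal TAL promoter reporter mRNA not a specific factor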); details: HepG2 Attagene cis-factorial TAL promoter reporter; actives raise or lower the signal
How it was run: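 After 24 hours of chemical exposure, transfected HepG2 cells yielded RNA that was converted to 6-FAM-labelled, HpaI-digested reporter fragments for capillary electrophoresis. Values derive from bidirectional fitting against DMSO controls.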

[3] = ATG_TGFb_CIS: Attagene CIS-FACTORIAL HepG2 Assay for human Transforming Growth Factor (TGF) (AID 2282967; active means hit-call score of the fitted dose curve at least 0.9, where 1 is the maximum; inactive means score below 0.9); details: HepG2 Attagene CIS TGFb reporter, mRNA transcription; actives raise or lower the signal
How it was run: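 Transient MRTU transfection of HepG2 (FuGene 6). Dose 24 h. TriZol RNA, oligo(dT) RT, PCR, 6-FAM primer extension, HpaI cut, CE. Bidirectional fit, DMSO = baseline.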

[4] = ATG_VDRE_CIS: Attagene CIS-FACTORIAL HepG2 Assay for human Vitamin D Receptor Element (VDRE) (AID 2282968; active means hit-call score of the fitted dose curve at least 0.9, where 1 is the maximum; inactive means score below 0.9); details: HepG2 VDRE cis-reporter transcription, actives raise or lower the signal
How it was run: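 Transfected HepG2 reporter cells, chemical treatment 24 h. RNA isolated, cDNA amplified with reporter-specific primers, products analysed by capillary electrophoresis. Endpoint fitted in both directions versus DMSO.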

[5] = biological target: Nuclear receptor subfamily 1 group I member 3 (Homo sapiens) (UniProt Q14994); test: ATG_CAR_TRANS: Attagene TRANS-FACTORIAL HepG2 Assay for human Constitutive Androstane Receptor (CAR) (AID 2282969); details: HepG2 Attagene TRANS-FACTORIAL CAR reporter;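 further: activators raise reporter mRNA above DMSO so AC50 marks induction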
How it was run: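 Steps: transient transfection of HepG2 with multiple GAL4-UAS reporter units; 24 h compound incubation; RNA isolation, RT-PCR, 6-FAM primer extension, HpaI digest; capillary electrophoresis. Gain-of-signal relative to DMSO negative control.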

[6] = biological target: Estrogen receptor (Homo sapiens) (UniProt P03372); test: ATG_ERa_TRANS: Attagene TRANS-FACTORIAL HepG2 Assay for human Estrogen Receptor alpha (ERa) (AID 2282970); details: HepG2 Attagene TRANS ERa GAL4 reporter, mRNA
How it was run: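 Liver-derived HepG2 cells expressing chimeric nuclear receptor-Gal4 proteins from transient transfection were exposed for 24 hours. Gain of reporter mRNA signal versus DMSO, read by capillary electrophoresis of FAM-labelled PCR products, was recorded.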

[7] = biological target: X-box-binding protein 1 (Homo sapiens) (UniProt P17861); test: ATG_Xbp1_CIS: Attagene CIS-FACTORIAL HepG2 Assay for human X-box Binding Protein 1 (XBP1) (AID 2282972; active means hit-call score of the fitted dose curve at least 0.9, where 1 is the maximum; inactive means score below 0.9); details: HepG2 XBP1 cis-element reporter, Attagene multiplex; actives raise or lower the signal
How it was run: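 Multiplexed cis-reporter readout in transfected HepG2 liver cells. Exposure lasted 24 hours. Activity in either direction was fitted against DMSO as negative control and baseline.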

[8] = ATG_GAL4_TRANS: Attagene TRANS-FACTORIAL HepG2 Assay for GAL4 (Internal Marker) (AID 2282976); details: HepG2 Attagene TRANS GAL4 internal marker reporter
How it was run: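 First, HepG2 cells were transfected with reporter units under GAL4-UAS control. Next, they were treated with chemical for 24 h. Finally, RNA was reverse-transcribed, PCR-amplified, FAM-labelled and resolved by capillary electrophoresis, with induction scored against DMSO.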

[9] = biological target: Glucocorticoid receptor (Homo sapiens) (UniProt P04150); test: ATG_GR_TRANS: Attagene TRANS-FACTORIAL HepG2 Assay for human Glucocorticoid Receptor (GR) (AID 2282978); details: HepG2 Attagene TRANS GR reporter, mRNA transcription;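 further: activators score as hits since higher reporter transcript over DMSO is fitted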
How it was run: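 Readout is reporter transcript from a chimeric GR-Gal4 acting on GAL4-UAS in transfected human HepG2 liver cells after 24 h exposure, quantified by RT-PCR and capillary electrophoresis. Activation fitted upward against DMSO.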

[10] = biological target: Bile acid receptor (Homo sapiens) (UniProt Q96RI1); test: ATG_FXR_TRANS: Attagene TRANS-FACTORIAL HepG2 Assay for Farnesoid X Receptor (FXR) (AID 2282979); details: HepG2 Attagene TRANS FXR-GAL4 reporter transcription;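 further: hits raise reporter mRNA above DMSO so AC50 marks FXR activation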
How it was run: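 Transient transfection of HepG2 with multiplexed GAL4-UAS reporter units; exogenous FXR-GAL4 chimera. Dose 24 h → TriZol RNA → oligo(dT) RT → PCR, 6-FAM primer extension, HpaI cut → CE. Gain vs DMSO.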

[11] = biological target: Oxysterols receptor LXR-alpha (Homo sapiens) (UniProt Q13133); test: ATG_LXRa_TRANS: Attagene TRANS-FACTORIAL HepG2 Assay for human Liver X Receptor alpha (LXRa) (AID 2282980); details: HepG2 Attagene TRANS reporter, LXRa transactivation
How it was run: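 Transfect HepG2 with GAL4-UAS multiplex reporter constructs (TRANS format, chimeric receptor-GAL4); treat 24 h; extract RNA, reverse-transcribe, PCR-amplify, FAM-label, HpaI-digest; resolve fragments by capillary electrophoresis. Upward response vs DMSO.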

[12] = biological target: Hepatocyte nuclear factor 4-alpha (Homo sapiens) (UniProt P41235); test: ATG_HNF4a_TRANS: Attagene TRANS-FACTORIAL HepG2 Assay for human Hepatocyte Nuclear Factor 4 alpha (HNF4a) (AID 2282982); details: HepG2 HNF4a transactivation reporter, mRNA readout
How it was run: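 Using HepG2 liver cells transfected with GAL4-UAS reporter units, chemical-induced mRNA increases were assessed after 24 hours. Fluorescent RT-PCR fragments were separated by capillary electrophoresis and compared with DMSO negative controls.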

[13] = ATG_M_06_TRANS: Attagene TRANS-FACTORIAL HepG2 Assay for M06 Transcription Factor (Internal Marker) (AID 2282983); details: HepG2 Attagene TRANS M06 internal marker reporter;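 further: reporter transcript level by RT-PCR then capillary electrophoresis fluorescence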
How it was run: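 Background control endpoint: reporter mRNA from transiently transfected HepG2 after 24 h dosing, detected by RT-PCR with capillary electrophoresis fluorescence. Analysed for gain versus DMSO.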

[14] = ATG_M_32_TRANS: Attagene TRANS-FACTORIAL HepG2 Assay for M32 Transcription Factor (Internal Marker) (AID 2282984); details: HepG2 Attagene TRANS M32 internal marker reporter;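 further: transcript level of a background control reporter unit measured by RT-PCR and capillary electrophoresis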
How it was run: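 Fluorescence-detected mRNA induction, HepG2 liver cells, 24 h after dosing. Multiple GAL4-UAS reporter units introduced by transient transfection; background-control endpoint analysed for gain of signal against DMSO.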

[15] = biological target: Transcriptional activator Myb (Homo sapiens) (UniProt P10242); test: ATG_Myb_CIS: Attagene CIS-FACTORIAL HepG2 Assay for human Myeloblastosis (Myb) Proto-Oncogene Transcription Factor (AID 2282986; active means hit-call score of the fitted dose curve at least 0.9, where 1 is the maximum; inactive means score below 0.9); details: HepG2 Attagene CIS-FACTORIAL Myb reporter transcription; actives raise or lower the signal
How it was run: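 Reporter mRNA is quantified by RT-PCR and capillary electrophoresis 24 h after dosing HepG2 cells transfected with cis-regulated reporter units, which track endogenous transcription factor activity. Gain and loss of signal are fitted versus DMSO baseline.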

[16] = biological target: Steroid hormone receptor ERR1 (Homo sapiens) (UniProt P11474); test: ATG_ERRa_TRANS: Attagene TRANS-FACTORIAL HepG2 Assay for human Estrogen-Related Receptor alpha (ERRa) (AID 2282971); details: HepG2 Attagene TRANS reporter, ERRa transactivation
How it was run: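 Reporter transcript induction was quantified by RT-PCR and capillary electrophoresis of FAM-labelled, HpaI-cut products after 24 h treatment of HepG2 cells carrying transiently transfected GAL4-UAS reporter units and an exogenous ERRa-Gal4 fusion; activity scored as increase over DMSO.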

[17] = biological target: Estrogen-related receptor gamma (Homo sapiens) (UniProt P62508); test: ATG_ERRg_TRANS: Attagene TRANS-FACTORIAL HepG2 Assay for human Estrogen-Related Receptor gamma (ERRg) (AID 2282977); details: HepG2 Attagene TRANS reporter, ERRg transactivation;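 further: hits increase reporter signal over DMSO so potencies reflect activators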
How it was run: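 Readout: fluorescent reporter-mRNA fragments resolved by capillary electrophoresis after RT-PCR and HpaI cut. Cells: transiently transfected HepG2 carrying GAL4-UAS reporters driven by exogenous NR-Gal4 chimeras, dosed 24 h. Activity fitted upward relative to DMSO baseline.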

[18] = biological target: Oxysterols receptor LXR-beta (Homo sapiens) (UniProt P55055); test: ATG_LXRb_TRANS: Attagene TRANS-FACTORIAL HepG2 Assay for human Liver X Receptor beta (LXRb) (AID 2282981); details: HepG2 Attagene TRANS GAL4-LXRb reporter, mRNA
How it was run: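 Liver-derived HepG2 cells transfected with Gal4-responsive reporters were dosed for 24 h. Activation was scored as rise in reporter mRNA, by RT-PCR and capillary electrophoresis, above DMSO baseline.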

[19] = biological target: Nuclear receptor subfamily 4 group A member 2 (Homo sapiens) (UniProt P43354); test: ATG_NURR1_TRANS: Attagene TRANS-FACTORIAL HepG2 Assay for human Nuclear Receptor Related Protein 1 (NURR1) (AID 2282985); details: HepG2 Attagene TRANS reporter, mRNA readout
How it was run: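 Chimeric NR-Gal4 proteins were expressed in human HepG2 cells bearing GAL4-UAS reporter units, and induced reporter mRNA was quantified 24 h post-dosing by RT-PCR and capillary electrophoresis.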

[20] = ATG_M_19_TRANS: Attagene TRANS-FACTORIAL HepG2 Assay for M19 Transcription Factor (Internal Marker) (AID 2282974); details: HepG2 Attagene TRANS-FACTORIAL M19 internal marker reporter
How it was run: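 Background-control readout: after 24 h chemical exposure of transfected HepG2 carrying GAL4-driven reporter units, RNA was reverse-transcribed, amplified, fluorescently labeled and sized by capillary electrophoresis; gain-of-signal fit against DMSO.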

Measured: outcome

Chain of Nuclear receptor subfamily 4 group A member 2 (Homo sapiens) (P43354 whole entry, looked up, the tested form may be a part): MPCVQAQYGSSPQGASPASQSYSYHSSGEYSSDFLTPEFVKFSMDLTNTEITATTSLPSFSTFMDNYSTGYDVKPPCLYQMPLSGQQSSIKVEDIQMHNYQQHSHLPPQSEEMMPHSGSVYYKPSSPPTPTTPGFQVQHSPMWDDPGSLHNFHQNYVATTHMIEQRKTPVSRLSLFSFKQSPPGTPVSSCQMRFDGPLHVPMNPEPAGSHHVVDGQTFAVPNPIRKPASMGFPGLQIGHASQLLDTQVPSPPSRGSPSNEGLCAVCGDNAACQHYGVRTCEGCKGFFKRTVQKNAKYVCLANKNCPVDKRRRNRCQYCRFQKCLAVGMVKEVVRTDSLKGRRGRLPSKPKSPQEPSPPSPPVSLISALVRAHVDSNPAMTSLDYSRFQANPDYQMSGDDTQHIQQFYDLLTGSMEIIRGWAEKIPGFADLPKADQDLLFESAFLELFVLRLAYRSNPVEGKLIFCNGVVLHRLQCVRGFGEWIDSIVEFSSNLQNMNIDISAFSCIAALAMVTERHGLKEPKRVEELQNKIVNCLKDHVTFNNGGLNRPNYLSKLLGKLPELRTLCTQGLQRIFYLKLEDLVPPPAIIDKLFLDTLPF
Chain of Estrogen receptor (Homo sapiens) (P03372 whole entry, looked up, the tested form may be a part): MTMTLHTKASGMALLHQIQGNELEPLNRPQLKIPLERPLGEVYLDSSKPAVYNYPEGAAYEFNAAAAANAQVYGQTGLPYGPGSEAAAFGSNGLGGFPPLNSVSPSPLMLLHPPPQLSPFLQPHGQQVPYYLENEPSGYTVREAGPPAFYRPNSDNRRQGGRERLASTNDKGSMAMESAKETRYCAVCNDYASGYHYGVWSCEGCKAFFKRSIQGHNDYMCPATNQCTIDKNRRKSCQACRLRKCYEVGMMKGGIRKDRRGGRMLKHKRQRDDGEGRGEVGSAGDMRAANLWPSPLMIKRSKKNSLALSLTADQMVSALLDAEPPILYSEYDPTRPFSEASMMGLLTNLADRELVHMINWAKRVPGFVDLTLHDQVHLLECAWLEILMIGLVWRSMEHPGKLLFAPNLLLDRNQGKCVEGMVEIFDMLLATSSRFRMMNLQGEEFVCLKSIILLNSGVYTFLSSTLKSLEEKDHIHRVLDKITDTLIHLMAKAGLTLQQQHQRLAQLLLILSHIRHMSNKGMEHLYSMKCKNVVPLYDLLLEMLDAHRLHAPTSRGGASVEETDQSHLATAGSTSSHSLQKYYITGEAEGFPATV
Chain of Oxysterols receptor LXR-alpha (Homo sapiens) (Q13133 whole entry, looked up, the tested form may be a part): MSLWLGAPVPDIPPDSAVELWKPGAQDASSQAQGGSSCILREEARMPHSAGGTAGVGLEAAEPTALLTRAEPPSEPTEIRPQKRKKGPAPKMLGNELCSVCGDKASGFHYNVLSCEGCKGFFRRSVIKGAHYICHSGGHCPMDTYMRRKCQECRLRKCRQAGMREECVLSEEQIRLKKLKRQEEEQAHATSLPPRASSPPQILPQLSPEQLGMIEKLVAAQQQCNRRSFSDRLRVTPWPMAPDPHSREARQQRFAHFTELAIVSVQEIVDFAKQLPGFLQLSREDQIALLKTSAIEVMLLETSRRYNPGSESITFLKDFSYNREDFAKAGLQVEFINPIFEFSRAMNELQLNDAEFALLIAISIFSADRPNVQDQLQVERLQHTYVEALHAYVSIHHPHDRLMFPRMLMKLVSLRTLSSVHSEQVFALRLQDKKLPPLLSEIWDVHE
Chain of Estrogen-related receptor gamma (Homo sapiens) (P62508 whole entry, looked up, the tested form may be a part): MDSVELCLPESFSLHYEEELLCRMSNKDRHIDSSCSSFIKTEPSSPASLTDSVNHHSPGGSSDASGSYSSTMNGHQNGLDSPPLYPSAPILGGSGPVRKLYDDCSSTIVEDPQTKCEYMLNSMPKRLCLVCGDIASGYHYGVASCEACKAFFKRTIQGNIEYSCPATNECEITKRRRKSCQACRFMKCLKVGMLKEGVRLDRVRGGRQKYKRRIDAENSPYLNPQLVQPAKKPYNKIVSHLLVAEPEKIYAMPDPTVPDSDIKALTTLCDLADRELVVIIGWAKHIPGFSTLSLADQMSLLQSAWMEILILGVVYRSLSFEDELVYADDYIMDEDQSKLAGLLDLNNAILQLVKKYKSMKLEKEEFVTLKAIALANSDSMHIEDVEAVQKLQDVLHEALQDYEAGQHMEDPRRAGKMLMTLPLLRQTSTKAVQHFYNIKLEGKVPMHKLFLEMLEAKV
Chain of Nuclear receptor subfamily 1 group I member 3 (Homo sapiens) (Q14994 whole entry, looked up, the tested form may be a part): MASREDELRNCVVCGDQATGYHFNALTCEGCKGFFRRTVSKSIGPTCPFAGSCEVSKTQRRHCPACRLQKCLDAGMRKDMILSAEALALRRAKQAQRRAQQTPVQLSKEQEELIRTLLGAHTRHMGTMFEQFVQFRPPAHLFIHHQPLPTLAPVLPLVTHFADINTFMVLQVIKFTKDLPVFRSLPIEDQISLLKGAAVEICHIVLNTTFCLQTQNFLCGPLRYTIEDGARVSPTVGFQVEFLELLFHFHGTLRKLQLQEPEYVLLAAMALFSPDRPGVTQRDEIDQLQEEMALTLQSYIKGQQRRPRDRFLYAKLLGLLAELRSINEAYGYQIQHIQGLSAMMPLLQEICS
Chain of Hepatocyte nuclear factor 4-alpha (Homo sapiens) (P41235 whole entry, looked up, the tested form may be a part): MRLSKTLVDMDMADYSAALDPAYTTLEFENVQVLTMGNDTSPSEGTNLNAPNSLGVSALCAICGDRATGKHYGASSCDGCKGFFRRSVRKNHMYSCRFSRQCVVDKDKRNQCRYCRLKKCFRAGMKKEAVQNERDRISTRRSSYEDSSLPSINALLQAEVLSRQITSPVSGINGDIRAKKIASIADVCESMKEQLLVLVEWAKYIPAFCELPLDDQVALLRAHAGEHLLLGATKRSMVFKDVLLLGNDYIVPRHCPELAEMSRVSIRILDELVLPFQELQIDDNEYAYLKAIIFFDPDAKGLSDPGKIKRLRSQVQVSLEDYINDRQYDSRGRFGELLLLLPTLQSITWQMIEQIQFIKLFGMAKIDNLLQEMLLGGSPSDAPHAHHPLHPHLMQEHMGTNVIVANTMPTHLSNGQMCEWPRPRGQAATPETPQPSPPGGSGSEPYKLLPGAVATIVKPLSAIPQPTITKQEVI
Chain of Oxysterols receptor LXR-beta (Homo sapiens) (P55055 whole entry, looked up, the tested form may be a part): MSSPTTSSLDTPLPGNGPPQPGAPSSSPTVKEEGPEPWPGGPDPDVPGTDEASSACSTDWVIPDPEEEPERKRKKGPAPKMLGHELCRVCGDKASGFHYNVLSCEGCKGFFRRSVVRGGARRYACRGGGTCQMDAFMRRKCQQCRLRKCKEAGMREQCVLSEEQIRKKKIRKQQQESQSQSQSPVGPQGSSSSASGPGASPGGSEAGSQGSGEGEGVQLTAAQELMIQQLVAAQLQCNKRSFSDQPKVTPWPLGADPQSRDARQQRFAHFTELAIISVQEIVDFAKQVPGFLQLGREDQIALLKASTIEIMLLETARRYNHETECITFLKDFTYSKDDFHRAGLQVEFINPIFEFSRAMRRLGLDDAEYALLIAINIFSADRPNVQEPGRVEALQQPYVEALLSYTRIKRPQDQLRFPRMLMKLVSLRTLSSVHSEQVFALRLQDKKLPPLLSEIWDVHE
Chain of X-box-binding protein 1 (Homo sapiens) (P17861 whole entry, looked up): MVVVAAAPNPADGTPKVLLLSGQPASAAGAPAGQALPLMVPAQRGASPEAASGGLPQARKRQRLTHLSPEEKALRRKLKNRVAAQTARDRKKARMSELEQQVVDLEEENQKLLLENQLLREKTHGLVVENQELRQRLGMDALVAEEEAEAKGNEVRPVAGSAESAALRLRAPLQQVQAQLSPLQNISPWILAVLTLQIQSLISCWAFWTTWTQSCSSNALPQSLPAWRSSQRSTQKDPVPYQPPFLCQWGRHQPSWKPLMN
Chain of Steroid hormone receptor ERR1 (Homo sapiens) (P11474 whole entry, looked up, the tested form may be a part): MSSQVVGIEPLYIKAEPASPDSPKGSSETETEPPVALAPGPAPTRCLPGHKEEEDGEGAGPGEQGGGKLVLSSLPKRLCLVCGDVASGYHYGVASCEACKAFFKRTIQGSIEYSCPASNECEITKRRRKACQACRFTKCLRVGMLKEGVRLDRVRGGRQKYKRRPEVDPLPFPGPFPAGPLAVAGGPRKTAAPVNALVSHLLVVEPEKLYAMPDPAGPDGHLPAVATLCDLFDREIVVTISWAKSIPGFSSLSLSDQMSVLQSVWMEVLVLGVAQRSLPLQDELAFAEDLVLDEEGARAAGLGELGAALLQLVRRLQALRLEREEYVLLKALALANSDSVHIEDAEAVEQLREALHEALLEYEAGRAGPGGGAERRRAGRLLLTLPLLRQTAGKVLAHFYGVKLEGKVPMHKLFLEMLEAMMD
Chain of Transcriptional activator Myb (Homo sapiens) (P10242 whole entry, looked up): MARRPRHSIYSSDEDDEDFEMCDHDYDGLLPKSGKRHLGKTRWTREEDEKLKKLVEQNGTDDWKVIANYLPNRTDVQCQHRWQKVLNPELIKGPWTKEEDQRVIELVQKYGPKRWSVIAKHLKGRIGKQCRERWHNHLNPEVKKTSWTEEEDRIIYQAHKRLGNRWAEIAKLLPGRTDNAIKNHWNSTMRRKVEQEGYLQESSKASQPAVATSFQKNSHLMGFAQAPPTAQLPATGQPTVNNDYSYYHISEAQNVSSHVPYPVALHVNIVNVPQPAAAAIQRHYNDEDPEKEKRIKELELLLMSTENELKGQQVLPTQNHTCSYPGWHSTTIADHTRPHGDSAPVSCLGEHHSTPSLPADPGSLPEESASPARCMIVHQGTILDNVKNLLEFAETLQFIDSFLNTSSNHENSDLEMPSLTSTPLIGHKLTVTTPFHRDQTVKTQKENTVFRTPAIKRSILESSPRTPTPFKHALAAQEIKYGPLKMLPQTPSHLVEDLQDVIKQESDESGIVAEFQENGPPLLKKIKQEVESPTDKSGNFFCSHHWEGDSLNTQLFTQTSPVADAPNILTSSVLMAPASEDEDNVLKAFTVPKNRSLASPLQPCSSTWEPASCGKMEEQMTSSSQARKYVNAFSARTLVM

CC(=O)c1ccc(O)cc1
not listed: [16] | [17] | [18] | [19] | [20]
inactive: all other assays above

O=C(O)c1cc2ccccc2cc1O
not listed: [8] | [9] | [10] | [20]
inactive: all other assays above

C=C(C)C(=O)OCCN(C)C
inactive: [1] | [2] | [3] | [4] | [5] | [6] | [7] | [20] | [8] | [12] | [15]

O=C(O)c1ccccc1O
not listed: [9] | [10] | [12] | [13] | [19]
inactive: all other assays above

CC(C)C(=O)OCC=Cc1ccccc1
not listed: [8] | [11] | [13] | [16] | [17] | [18]
inactive: all other assays above

CCCCC(CC)COCCO (stereo not drawn)
not listed: [7] | [10] | [12] | [13] | [16] | [18] | [19] | [20]
inactive: all other assays above

c1ccc(OCCOc2ccccc2)cc1
not listed: [7] | [8] | [10] | [16] | [17] | [18] | [19]
inactive: all other assays above

CC(O)CN (stereo not drawn)
not listed: [5] | [10] | [13] | [17]
inactive: all other assays above

Cc1cc(N)n(-c2ccccc2)n1
not listed: [6] | [8] | [9] | [10] | [12] | [14] | [18] | [20]
inactive: all other assays above

CCOCC(C)O (stereo not drawn)
not listed: [5] | [8] | [9] | [10] | [13] | [19]
inactive: all other assays above
